Assay outcomes deposited in PubChem by several laboratories.
FGF22 binding = shifts melting point of recombinant human FGF22; AID 651658; activity (Tm shift, normalised), % at 9.99 µM; hit rate 1.5% among 340,000; recombinant FGF22 thermal shift, SYPRO orange fluorescence; percent of sucrose octasulfate shift, DMSO zero;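 active = mean Tm shift, scaled 0 neutral to 100 positive control, at about 1.3% or above, every replicate too, limit read from the data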
KLK7 zymogen act = proKLK7 (human) activation, primary screen; P49862; purified proKLK7, EDANS-DABCYL substrate fluorescence; 100% is mature enzyme control, 0% vehicle; activation, % at 7 µM; hit rate 0.9% among 370,000; AID 652039;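 active = activation above the mean of all tested compounds plus 3 SD, computed per campaign excluding outliers beyond control limits, cut at about 13% in these data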
ADAM10 inh = inhibits human ADAM10; O14672; recombinant ADAM10, EDANS/DABCYL FRET peptide cleavage, 3 h; inhibition, % at 7 µM; hit rate 0.62% among 370,000;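 active = inhibition above a per-campaign cutoff equal to the mean of compounds falling between control-based bounds plus 3 SD, cut at about 20% in these data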;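 also: 0% = DMSO wells while the 100% control is not disclosed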
Target sequence (O14672 214-748 limits assumed): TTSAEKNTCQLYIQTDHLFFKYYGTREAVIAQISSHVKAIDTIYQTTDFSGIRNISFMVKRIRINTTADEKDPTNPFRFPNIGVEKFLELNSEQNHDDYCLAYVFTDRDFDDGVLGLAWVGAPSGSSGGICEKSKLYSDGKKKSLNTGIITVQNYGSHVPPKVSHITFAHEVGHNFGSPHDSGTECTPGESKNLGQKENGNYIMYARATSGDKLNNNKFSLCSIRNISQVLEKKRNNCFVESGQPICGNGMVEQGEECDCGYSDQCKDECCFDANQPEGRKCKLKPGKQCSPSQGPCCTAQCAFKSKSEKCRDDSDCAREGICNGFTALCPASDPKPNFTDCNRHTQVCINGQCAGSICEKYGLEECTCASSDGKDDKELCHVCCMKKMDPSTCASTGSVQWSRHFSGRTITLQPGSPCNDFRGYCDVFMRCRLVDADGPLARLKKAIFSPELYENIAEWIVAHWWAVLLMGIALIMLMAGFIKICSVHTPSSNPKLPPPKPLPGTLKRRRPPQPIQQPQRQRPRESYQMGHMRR
ADAM17 inh = inhibitors of human ADAM17 | P78536 | recombinant ADAM17, EDANS/DABCYL FRET peptide cleavage | inhibition, % at 6.95 µM | hit rate 0.83% among 370,000 | AID 720648;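 active = inhibition above the mean of compounds lying between control limits plus 3 SD, set per campaign, cut at about 8.5% in these data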;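 also: 0% = DMSO-only wells as the low control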
rRNA inh HTS = selective bacterial rRNA inhibition in E. coli; E. coli WT GFP vs humanized-ribosome RFP mutants, fluorescence, 24 h; active compounds read low; DMSO median 0, no signal -100; GFP signal change (wild-type ribosome), % (concentration not given with the values); hit rate 1.6% among 350,000; AID 720706;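 active = significant combined selectivity score with lowered wild-type GFP, culture density cut under 30%, mutant RFP and density less affected; inactive = any of these conditions unmet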
proKLK7 act conf = confirmation of human kallikrein-7 zymogen activators | hit rate 68% among 3,200 | purified proKLK7, EDANS-DABCYL substrate fluorescence; scaled: vehicle 0, mature enzyme 100 | AID 686949 | activation, % at 7 µM | shares compounds with KLK7 zymogen act;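 active = activation, as change over the incubation, above the mean of all tested compounds plus 3 SD, cut at about 13% in these data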
EDANS-DABCYL int = counter-screen for kallikrein-7 activators: EDANS-DABCYL optical interference. shares compounds with KLK7 zymogen act. EDANS-DABCYL substrate fluorescence interference, no enzyme, 4 h; solvent 0%, active enzyme control 100%. activation, % at 7 µM. hit rate 80% among 3,200;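 active = activation above the all-compound mean plus 3 SD, ignoring values outside control-based bounds, cut at about 4.8% in these data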;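 also: value is the 4 h activation minus the activation read at time zero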
EDANS interf = EDANS fluorescence interference in dose response, no enzyme; shares compounds with KLK7 zymogen act; EDANS-DABCYL peptide fluorescence interference; EC50, µM; hit rate 20% among 250; AID 720493;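 active = compounds that raise the fluorescence signal in this interference counterscreen, with EC50 at or below 10 µM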;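 also: intact quenched peptide substrate alone read at 355 nm excitation and 520 nm emission; signal is fluorescence gain from T0 to T4 after four hours at room temperature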
Starred values were filed as active, the others as inactive. In the library only some 3.8% were active in any assay of this set; here they are far more common.

COc1cccc2[nH]c3c(Cl)ncnc3c12 was read as FGF22 binding 0, KLK7 zymogen act 17*, ADAM10 inh inactive, ADAM17 inh -354, rRNA inh HTS -26, proKLK7 act conf 32* and EDANS-DABCYL int 31*.
Screening CCNC(=O)C[C@@H]1CC[C@@H]2[C@H](COC[C@@H](O)CN2C(=O)Nc2ccc(C(F)(F)F)cc2)O1 returned FGF22 binding 0 and rRNA inh HTS -21.
COc1ccc(CNC(=O)C[C@@H]2C=C[C@@H](NS(=O)(=O)c3cccc(OC)c3)[C@H](CO)O2)cc1 was read as FGF22 binding 0 and rRNA inh HTS -2.
Nc1ccc(-c2ncc(-c3ccccc3)o2)cc1 was read as FGF22 binding 0, KLK7 zymogen act 21*, ADAM10 inh inactive, ADAM17 inh inactive, rRNA inh HTS 3, proKLK7 act conf 7 and EDANS-DABCYL int 3.
CCCCc1cc(=O)oc2c3c(cc(OCC(=O)NCCCO)c12)OC(C)(C)CC3 was read as FGF22 binding 0, KLK7 zymogen act 24*, ADAM10 inh inactive, ADAM17 inh inactive, rRNA inh HTS -10, proKLK7 act conf -33 and EDANS-DABCYL int -34.
`CNc1ccc(Cl)cc1C(N)=O` gave FGF22 binding 0, KLK7 zymogen act 17*, ADAM10 inh inactive, ADAM17 inh -492, rRNA inh HTS 6, proKLK7 act conf 11 and EDANS-DABCYL int 20*.
`CCN1c2ccccc2-c2nc3ccccc3n2C1c1ccccn1` (stereo unspecified) gave KLK7 zymogen act 21*, ADAM10 inh inactive, ADAM17 inh inactive, proKLK7 act conf 28*, EDANS-DABCYL int -7 and EDANS interf >70.
For Cc1ccc(CONS(=O)(=O)c2cc(C)ccc2C)cc1 the results were FGF22 binding 0, KLK7 zymogen act -1, ADAM10 inh 5, ADAM17 inh 3 and rRNA inh HTS -60.
For CCOC(=O)C1=C(CSc2nc(-c3ccccc3)ccc2C#N)OC(N)=C(C#N)C1c1cccnc1 (stereo unspecified) the results were KLK7 zymogen act 382*, ADAM10 inh inactive, ADAM17 inh -186, proKLK7 act conf 384* and EDANS-DABCYL int 347*.
For CN(C)CCCN(Cc1cc2cc3c(cc2[nH]c1=O)OCO3)C(=S)Nc1cccc(Cl)c1 the results were FGF22 binding 0, KLK7 zymogen act 3, ADAM10 inh -255, ADAM17 inh -78 and rRNA inh HTS -41.
`Cc1cc(=O)oc2cc(OCC(=O)N3CCOCC3)c(Cl)cc12` gave FGF22 binding 0, KLK7 zymogen act 18*, ADAM10 inh inactive, ADAM17 inh inactive, rRNA inh HTS 3, proKLK7 act conf 33*, EDANS-DABCYL int 24* and EDANS interf >70.
Screening CCOCCCn1c(=NC(=O)c2cccs2)c(C#N)cc2c(=O)n3ccccc3nc21 returned KLK7 zymogen act 53*, ADAM10 inh inactive, ADAM17 inh inactive, rRNA inh HTS 14, proKLK7 act conf -432 and EDANS-DABCYL int -326.
COCC(=O)N1C[C@H](C)[C@@H](OC)CN(C)C(=O)c2cc(NC(=O)c3cc(C)on3)ccc2OC[C@H]1C was read as rRNA inh HTS 2.
For CO[C@H]1CN(C)C(=O)c2cc(NC(C)=O)ccc2OC[C@@H](C)N(C(=O)CN2CCOCC2)C[C@@H]1C the results were FGF22 binding 0 and rRNA inh HTS 2.
COc1ccc2c3c(n(C)c2c1)[C@H](CO)N(C)CC31CCN(S(=O)(=O)c2cn(C)cn2)CC1 was read as rRNA inh HTS -3.
`COC(=O)c1cn(-c2cccc(N)c2)nn1` gave FGF22 binding 0.
For O=Cc1cn(-c2ccccc2)nc1-c1cc2cc(O)ccc2oc1=O the results were KLK7 zymogen act 197*, ADAM10 inh -248, ADAM17 inh -73, proKLK7 act conf 561* and EDANS-DABCYL int 549*.
For CCCNC(=O)[C@H]1[C@H](CO)[C@H]2Cn3c(ccc(-c4cccnc4)c3=O)[C@H]2N1Cc1cocn1 the results were rRNA inh HTS 0.
Screening Cc1ccc(-c2cnc3c(c2)C(=O)N([C@@H](C)CO)C[C@H](C)[C@H](CN(C)Cc2ccccc2C(=O)O)O3)cc1 returned FGF22 binding 0 and rRNA inh HTS 7.
Screening CC(C)NC(=O)Nc1ccc2c(c1)C(=O)N([C@H](C)CO)C[C@H](C)[C@@H](CN(C)Cc1ccncc1)O2 returned FGF22 binding 0 and rRNA inh HTS -5.
`CN1CCN(c2c(F)cc3c(=O)c(C(=O)O)cn4c3c2SCC4)CC1` gave KLK7 zymogen act 98*, ADAM10 inh inactive, ADAM17 inh -173, proKLK7 act conf 35* and EDANS-DABCYL int 43*.
For C[C@@H]1CCCCO[C@H](CN(C)C(=O)NC2CCCCC2)[C@H](C)CN([C@@H](C)CO)C(=O)c2cc(NC(=O)CCC(F)(F)F)ccc2O1 the results were FGF22 binding -1 and rRNA inh HTS 1.
For COc1cc(/C=N/Nc2snc(SC)c2C#N)cc(OC)c1OC the results were KLK7 zymogen act 0, ADAM10 inh 0 and ADAM17 inh -3.
For CC(=O)N1CCN(c2ccc(NCc3ccc(F)cc3)cc2)CC1 the results were FGF22 binding 0, KLK7 zymogen act -1, ADAM10 inh -81, ADAM17 inh -20 and rRNA inh HTS -1.
`Cc1ccc(C(=O)OCC(=O)NCCNC(=O)COC(=O)c2ccc(C)o2)o1` gave FGF22 binding 0, KLK7 zymogen act 0, ADAM10 inh -7, ADAM17 inh -1 and rRNA inh HTS 8.
Screening CN(Cc1cnc2nc(N)nc(N)c2n1)c1ccc(C(=O)N[C@@H](CCC(=O)O)C(=O)O)cc1 returned FGF22 binding 0, KLK7 zymogen act 18*, ADAM10 inh inactive, ADAM17 inh -411, proKLK7 act conf -9 and EDANS-DABCYL int -13.
Screening C[C@H]1CCCCO[C@H](CN(C)C(=O)Nc2ccc(C(F)(F)F)cc2)[C@@H](C)CN([C@@H](C)CO)C(=O)c2cc(NC(=O)Nc3ccc4c(c3)OCO4)ccc2O1 returned FGF22 binding 0 and rRNA inh HTS 3.
